# Laboratory results reported in PubChem BioAssay AID1861 (The Scripps Research Institute Molecular Screening Center, 2009).
# In all, about 290,000 compounds went through this assay and about 3,100 (1.1%) were called active. Shown is part of a subset that was picked to be rich in actives. A number with no mark means an inactive call. Rule as the data show it: active = inhibition above about 16% (passing the limit was not always enough); inactive = the rest.
# Target: Neuropeptides B/W receptor type 1 (Homo sapiens) (UniProt P48145)
# Test: GPR7 receptor antagonists, primary screen, cell-based, fluorescence, single concentration (AID 1861);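 also: cells stimulated with the agonist NPW; 0% = agonist with vehicle and 100% = vehicle without agonist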
# Conditions: GPR7-expressing cells, fluorescence antagonist assay; at 4.4 µM; active compounds read high
# Chain of Neuropeptides B/W receptor type 1 (Homo sapiens) (P48145 whole entry, looked up): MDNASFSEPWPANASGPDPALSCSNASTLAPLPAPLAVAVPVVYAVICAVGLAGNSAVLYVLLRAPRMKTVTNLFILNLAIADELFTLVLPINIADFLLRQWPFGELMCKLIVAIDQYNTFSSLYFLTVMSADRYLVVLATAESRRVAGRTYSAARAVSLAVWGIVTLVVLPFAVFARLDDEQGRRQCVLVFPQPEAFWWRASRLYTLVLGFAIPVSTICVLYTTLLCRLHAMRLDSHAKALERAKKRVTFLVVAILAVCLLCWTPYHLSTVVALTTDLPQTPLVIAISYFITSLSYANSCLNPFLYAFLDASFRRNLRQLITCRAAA
row,Compound,inhibition
1,CC1(C)CC(CNCCC(c2ccc(F)cc2)c2ccco2)CCO1 (centres undefined),27.9% (active)
2,O=C(c1ccccc1)N1CCN(C(=O)c2cc3nc(-c4ccccc4)cc(C(F)(F)F)n3n2)CC1,-7.13%
3,COc1cc(CNC2CCCCC2)c(Br)cc1OC1CCCC1,-7.35%
4,COc1cccc(N(CC(=O)Nc2cccc(N(C)S(C)(=O)=O)c2)S(C)(=O)=O)c1,-7.36%
5,Cc1ccc(NC(=O)NC(=O)c2ccccc2)cc1F,-0.7%
6,CS(=O)(=O)Nc1cccc(C2=NN(C(=O)c3cccc(F)c3)C(c3cccs3)C2)c1 (centres undefined),19.9%
7,CCOc1cc2[nH]c(=S)n(Cc3ccc(C(=O)N4CCN(C)CC4)cc3)c(=O)c2cc1OCC,2.37%
8,O=C(Nc1nc(-c2ccc3c(c2)OCO3)cs1)c1ccncc1,31.8% (active)
9,COc1ccc(NC(=O)C2CCC(CNS(=O)(=O)c3csc(C(N)=O)c3)CC2)cc1OC (centres undefined),24.1% (active)
10,COc1ccc(OCC(O)CNCCNc2nccc(C(F)(F)F)n2)cc1 (centres undefined),-3.59%
11,Cc1cccc(CS(=O)(=O)c2ncc(Cl)c(C(=O)Nc3ccc(F)cc3)n2)c1,39.8% (active)
12,N#CCOc1ccc(C2=NO[C@@H]3[C@@H]4C[C@@H]([C@H]5C(=O)N(c6ccc7c(c6)OCO7)C(=O)[C@@H]45)[C@H]23)cc1,4.89%
13,O=C(NCCS(=O)(=O)c1ccc(Br)cc1)c1ccccc1Cl,1.64%
14,O=C(O)c1ccc(OCC2CCCO2)cc1 (centres undefined),-9.77%
15,CC(C)(C)C(=O)CN1C2=NCCN2c2ccccc21,-10.1%
16,CC1=C/C(=N\OS(=O)(=O)c2ccccc2)C=CC1=O,-2.03%
17,Cc1ccccc1CN1C[C@@H]2C[C@@H](c3cn(C)nc3-c3ccccc3)N3CCC[C@@]23C1=O,25.5% (active)
18,Cc1ccc(NC(=O)CN2C(=O)NC(C)(c3ccc(Cl)cc3)C2=O)c(Br)c1 (centres undefined),22.3% (active)
19,COc1cccc(NC(=O)c2ccc(Cn3cc([N+](=O)[O-])cn3)o2)c1,-2.16%
20,Oc1cccc(/C=N/Nc2ccc(Cl)nn2)c1O,43.7% (active)
21,O=C(COc1ccc(S(=O)(=O)Nc2cccc(C(F)(F)F)c2)cc1)N1CCOCC1,26.6% (active)
22,CC1CC(=O)N(CC(=O)Nc2cccc(Cl)c2)c2ccccc2S1(=O)=O (centres undefined),0.41%
23,COc1ccc(-n2c(C)cc(C(=O)COC(=O)c3cc(OC)c(OC)cc3NC(=O)c3cccs3)c2C)cc1,27.1% (active)
24,COC(=O)c1ccc(NC(=O)c2ccccc2NS(=O)(=O)c2ccccc2)cc1,17.3%

row,Compound,inhibition
1,CS(=O)(=O)N(CC(O)Cn1c2ccccc2c2ccccc21)c1cccc2ccccc12 (centres undefined),29% (active)
2,O=C(Nc1ccccc1F)c1ccc2c(c1)OCO2,30.2% (active)
3,O=C(Cn1nc(CNc2ccc(Cl)cc2)[n+]2c1CCCCC2)c1ccc(Cl)cc1,-3.46%
4,Cc1cccc(NC(=O)c2nc(S(=O)(=O)Cc3ccccc3)ncc2Cl)c1,9.7%
5,Cc1cccc(N2CCN(C(=O)COCc3cc(-c4ccc5c(c4)OCO5)on3)CC2)c1C,14%
6,COc1ccccc1C(c1nnnn1C(C)(C)C)N1CCN(Cc2ccccc2)CC1 (centres undefined),10.7%
7,O=C(CSc1nnnn1-c1ccccc1)NCc1ccco1,-5.34%
8,COc1ccc(CCNC(=O)C(=O)NCC2OCCN2S(=O)(=O)c2cccs2)cc1OC (centres undefined),-18.7%
9,Cc1cc(C(=O)NCCc2ccc(Cl)cc2)c(C)o1,-6.42%
10,Clc1cccc(Cl)c1OCCOCCNCc1ccccc1,-2.47%
11,CCn1cc(C(=O)NCCC(=O)NCCO)c(=O)c2cc3c(cc21)OCO3,-13.5%
12,CN(C(=O)c1cccc(OC2CCN(S(=O)(=O)N(C)C)CC2)c1)C1CCOC1 (centres undefined),-0.89%
13,COc1ccc(C(=O)CCC(=O)Nc2cccnc2)c(OC)c1,2.52%
14,Cc1ccc(Cl)c(NC(=O)CN2CCN(C=O)CC2)c1,2.68%
15,COCC(=O)N1CCCC(C(=O)c2ccc(C(F)(F)F)cc2)C1 (centres undefined),-16.7%
16,CC(C)[C@H](NC(=O)N1CCn2c1nc1ccccc12)C(=O)NC1CC1,-2.43%
17,COc1ccccc1C(=O)N/C(=C/c1ccco1)C(=O)Nc1ccc(C(=O)O)cc1,0.36%
18,COc1cccc(/C=C2/SC(=S)N(CC(=O)NC3C=CS(=O)(=O)C3)C2=O)c1 (centres undefined),-2.21%
19,Cc1ccc(C(=O)OCC(=O)NC(=O)Cc2ccccc2)c(O)c1,-16.1%
20,CN(C)S(=O)(=O)c1ccc(C(=O)NCCN=C2NS(=O)(=O)c3ccccc32)cc1,-2.36%
21,N#CC1=C(SCc2ccc(C#N)cc2)N=C(N)C(c2nc(-c3ccccc3)cs2)C12CCCCC2 (centres undefined),28.4% (active)
22,COc1ccc(C(=O)NC2CCN(C(=O)Nc3ccc(F)cc3)CC2)cc1,-10.4%
23,CC(C)c1ccc(C(=O)OC2CCOC2=O)cc1 (centres undefined),-10.7%
24,CCOC(=O)C1=C(C)NC(SC)=NC1c1ccccc1 (centres undefined),-17%

row,Compound,inhibition
1,COc1ccc(/C=N/NC(=O)C2CC2)c(OC)c1OC,-4.35%
2,CCCCCc1ccc(-c2cn(Cc3ccc4ccccc4c3)nn2)cc1,2.3%
3,Nc1ccn(C2CC(O)C(CO)O2)c(=O)n1 (centres undefined),-7.05%
4,Cc1ccc(-c2nc(SCC(=O)Nc3ccccc3OC(F)F)c3c(C)c(C(=O)O)sc3n2)cc1,29.8% (active)
5,CCOC(=O)CNC(=O)/C=C/c1c(Cl)cccc1Cl,10.2%
6,S=C(NCCC1=CCCCC1)Nc1ccccc1,8.55%
7,COC(=O)CCC(=O)N1CCCC(CO)(Cc2ccccc2)C1 (centres undefined),-0.55%
8,O=C1c2ccccc2S(=O)(=O)N1CC(O)Cn1c2ccccc2c2ccccc21 (centres undefined),27.4%
9,O=C(OCC1O[C@@H](OC(=O)c2cc(O)c(O)c(O)c2)[C@@H](OC(=O)c2cc(O)c(O)c(O)c2)[C@@H](OC(=O)c2cc(O)c(O)c(O)c2)[C@@H]1OC(=O)c1cc(O)c(O)c(O)c1)c1cc(O)c(O)c(O)c1 (some centres undefined),-5.26%
10,COc1ccc([N+](=O)[O-])cc1N(CC(O)Cn1nnc2ccccc21)S(=O)(=O)c1ccc(C)cc1 (centres undefined),-11.4%
11,COc1ccc(S(=O)(=O)NCCc2c[nH]c3ccccc23)cc1OC,-6.73%
12,O=C(CN(C(=O)CNC(=O)c1cccs1)c1cccc(F)c1)NC1CCCCC1,7.46%
13,CN(CC(=O)NCCc1ccccn1)S(=O)(=O)c1ccc(Cl)cc1,-4.58%
14,CCCOc1ccccc1C1CC(=O)Nc2cc3c(cc21)OCO3 (centres undefined),23.7% (active)
15,O=C(NCc1ccco1)c1nc(-c2ccccc2)n(-c2ccccc2)n1,20.5% (active)
16,O=C(Cc1ccc(Cl)cc1)NC(=S)Nc1ccccc1O,80.2% (active)
17,CCN1C(=NCc2ccc(OC)cc2)N[C@@H](CCc2ccccc2)[C@H](C(=O)NCc2ccc(OC)cc2)[C@H]1C,14%
18,CCN(CC)CCCNC(=O)c1c(O)c2cc(F)cc3c2n(c1=O)C(C)CC3 (centres undefined),4.5%
19,O=C(COc1ccccc1)NCc1ccc2c(c1)OCO2,26% (active)
20,Cc1cccc(C(=O)NCCCN(C)CCCNC(=O)c2cccc(C)c2)c1,-10.2%
21,O=C(c1ccc(S(=O)(=O)N2CCCC2)cc1)N1CCN(c2ccccc2F)CC1,-4.62%
22,CN(C)CCCNC(=S)N1CCN(c2nc(-c3ccccc3)cs2)CC1,5.73%
23,COC(=O)c1ccc(C(=O)NC2CC(C)(C)Cc3c2cnn3-c2ccc(F)cc2)nc1 (centres undefined),18.2%
24,COc1ccc(NC(=O)c2cnc(NS(=O)(=O)c3ccccc3)nc2)cc1,-10.5%

row,Compound,inhibition
1,COC(=O)c1c(NC(=O)c2ccc(S(=O)(=O)N3CCOCC3)cc2)sc2c1CCN(C(C)C)C2,-0.58%
2,CC1(C)C(C=C(Cl)Cl)C1C(=O)NC(O)C(=O)c1ccccc1 (centres undefined),-5.98%
3,O=C1c2ccccc2C(=O)N1CCC(c1ccccc1)c1ccco1 (centres undefined),-19.2%
4,CCCC(=O)Nc1nc2ccc(NC(=O)c3c(F)c(F)c(OC)c(F)c3F)cc2s1,36.2% (active)
5,Cc1ccc(C)c(S(=O)(=O)n2cnc3ccccc32)c1,8%
6,CC(C)NC(=S)N1CCN(C(c2ccccc2)c2ccccc2)CC1,-13.9%
7,Nc1cccc2c1C(=O)N(Cc1nnc(-c3ccccc3Br)o1)C2=O,-16%
8,CC(=O)Nc1ccc(S(=O)(=O)NC2Cc3ccccc3C2)cc1,17.6%
9,COc1ccc(Cn2c(C)c(C)c(C#N)c2NC(=O)Nc2ccc(F)cc2)cc1,-4.33%
10,O=C(NCCN1CCOCC1)c1ccc(/C=C2\Sc3ccccc3N(Cc3ccc(F)cc3)C2=O)cc1,4.73%
11,CC(=O)c1ccc(NC(=S)NC(=O)CC(C)C)cc1,-3.47%
12,COc1cc(OC)cc(C(=O)N[C@H](C(=O)OCC(=O)NC(C)c2ccccc2)C(C)C)c1 (some centres undefined),34.5% (active)
13,Cc1nonc1C1CCCN1C(=O)c1cc(COc2cccc(C(F)(F)F)c2)on1 (centres undefined),-2.6%
14,CCOC(=O)c1cnc2ccc(F)cc2c1Nc1ccc2c(c1)OCCO2,-2.1%
15,CC(C(=O)N1CCN(c2ccccc2F)CC1)c1ccc([N+](=O)[O-])cc1 (centres undefined),35.6% (active)
16,COc1ccc(N(CC(=O)NCc2ccc(F)cc2)C(=O)CCC(=O)Nc2nccs2)cc1,1.89%
17,Cc1ccc(F)cc1NC(=O)c1ccc2c(c1)OCO2,-15.9%
18,CC(=O)NCCC(=O)Nc1cc(S(=O)(=O)N2CCCCC2)ccc1Oc1cccc(C)c1,9.48%
19,CCOC(=O)C1CN(S(=O)(=O)c2ccc(F)cc2)C1,-9.92%
20,COC(=O)C(C)Oc1ccc2c(c1)O/C(=C\c1cccc(Br)c1)C2=O (centres undefined),-5.02%
21,CC(=O)NC(C)c1nc2ccccc2n1Cc1ccccc1F (centres undefined),-2.12%
22,O=C1CN(C(=O)c2ccccc2F)C(c2ccc(F)cc2)c2cc(F)ccc2N1 (centres undefined),-1.3%
